Several values for one entry are separate records, joined by “and”; a condition that tells them apart may be missing. Identical values can stand only once. Records with an inconclusive call do not appear. Entries that show only a call come without a potency. Activity calls are given as the source filed them. Calls follow the shape of the dose curve; as a rule, active = well fitted inhibition curve with a large enough effect in the repeat runs; inconclusive = weak or mixed curves; inactive = flat fitted curve, though single readings scatter.
Potency is read from the fitted curve at half-maximal effect.

Voltage-gated inwardly rectifying potassium channel KCNH2 (Homo sapiens), sequence (Q12809 whole entry, looked up): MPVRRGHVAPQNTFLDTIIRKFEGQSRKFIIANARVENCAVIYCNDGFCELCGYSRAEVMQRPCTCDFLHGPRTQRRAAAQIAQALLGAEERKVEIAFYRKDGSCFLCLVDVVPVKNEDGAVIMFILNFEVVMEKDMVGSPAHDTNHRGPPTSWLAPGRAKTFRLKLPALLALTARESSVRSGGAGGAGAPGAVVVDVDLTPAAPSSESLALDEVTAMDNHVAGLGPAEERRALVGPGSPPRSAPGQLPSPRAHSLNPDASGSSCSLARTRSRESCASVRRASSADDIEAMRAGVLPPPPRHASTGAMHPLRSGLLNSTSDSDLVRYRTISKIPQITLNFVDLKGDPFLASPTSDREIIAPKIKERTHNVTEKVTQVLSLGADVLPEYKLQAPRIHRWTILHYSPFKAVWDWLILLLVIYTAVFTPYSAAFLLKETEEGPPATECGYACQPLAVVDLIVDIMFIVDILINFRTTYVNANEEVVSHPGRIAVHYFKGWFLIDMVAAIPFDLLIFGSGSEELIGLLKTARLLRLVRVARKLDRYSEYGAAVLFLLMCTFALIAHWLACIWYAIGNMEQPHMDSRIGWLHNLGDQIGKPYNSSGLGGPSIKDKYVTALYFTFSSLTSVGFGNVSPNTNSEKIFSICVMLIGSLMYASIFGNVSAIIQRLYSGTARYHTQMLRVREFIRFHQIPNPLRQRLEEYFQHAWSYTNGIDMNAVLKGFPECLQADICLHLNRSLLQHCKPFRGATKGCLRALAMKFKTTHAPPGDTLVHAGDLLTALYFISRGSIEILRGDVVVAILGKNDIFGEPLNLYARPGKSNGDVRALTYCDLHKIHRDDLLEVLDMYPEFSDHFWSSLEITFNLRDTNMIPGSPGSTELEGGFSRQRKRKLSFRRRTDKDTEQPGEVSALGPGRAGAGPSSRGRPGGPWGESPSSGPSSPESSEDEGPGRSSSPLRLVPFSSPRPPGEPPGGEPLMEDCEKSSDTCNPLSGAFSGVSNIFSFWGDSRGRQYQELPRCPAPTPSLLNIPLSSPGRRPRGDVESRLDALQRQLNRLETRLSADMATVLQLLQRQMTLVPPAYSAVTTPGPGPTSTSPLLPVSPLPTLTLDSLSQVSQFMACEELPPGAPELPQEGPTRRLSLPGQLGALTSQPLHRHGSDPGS

The experiment concerns the target Voltage-gated inwardly rectifying potassium channel KCNH2 (Homo sapiens) (UniProt Q12809). Put plainly: Human Ether-a-go-go-Related Gene (hERG) channel small molecule antagonists: fluorescence cell-based qHTS assay (AID 1671200). Also: nearly all actives have a fitted effect of over 50% in size. To be noted: hERG-U2OS cells, FluxOR thallium flux fluorescence; series mostly up to 76.8 µM. An excerpt:
National Center for Advancing Translational Sciences [NCATS]
U.S. Environmental Protection Agency [EPA]
National Institutes of Environmental Health Sciences [NIEHS]
National Toxicology Program [NTP]
U.S. Food and Drug Administration [FDA]
Mutations in the hERG channel cause Long QT (LQT) syndrome. LQT syndrome is a cardiac disorder which can cause ventricle arrhythmia and sudden death. Additionally, compounds which block the hERG channel can cause acquired LQT syndrome. Several FDA approved drugs have been removed from the market due to their hERG blocking activity. A cell-based hERG channel inhibition assay can be used to screen chemical compounds that inhibit hERG channel. This assay measures hERG channel activity using thallium ions as surrogate ions to measure potassium into the cells.
Tox21 Assay Protocol Summary:
hERG-U2OS cells were resuspended in culture medium and dispensed into 1536-well, black wall/clear-bottom plates at 1000cells/well/3uL using a Multidrop Combi dispenser (Thermo Fisher, Waltham, MA). After plates were incubated at 37 C overnight, 3 uL of Loading Buffer provided by FluxOR II Potassium Ion Channel Assay kit (Thermo, Carlsbad, CA) was added to each well. The assay plates were then incubated at room temperature in the dark for 1h. […] After the assay plates were incubated at room temperature for 10 min, 1 uL of Stimulus Buffer provided by FluxOR II Potassium Ion Channel Assay kit was added into each well and fluorescence intensity (480nm excitation/540nm emission) was continuously measured for 2 min at 1 second intervals using a Functional Drug Screening System (FDSS) 7000EX kinetic plate reader (Hamamatsu, Japan).
In the case of `C=CC(=O)OCC(CO)(COC(=O)C=C)COC(=O)C=C`, the Potency result is “inactive”.

`NC(=O)NS(=O)(=O)c1ccc(N)cc1`: the Potency result is “inactive”.

For the compound `O=C(c1ccc(O)cc1O)c1ccc(O)cc1O`, the Potency result was “inactive”.

For `Cc1cccc(CN2CCN(C(c3ccccc3)c3ccc(Cl)cc3)CC2)c1` (stereo not given), the Potency is 2.39 µM (active).

On to `CCN1/C(=C/C=C/c2sc3ccccc3[n+]2CC)Sc2ccccc21`, for which the activity change, negative = inhibition is -25.3% [at 15.8 µM] (inactive).

Consider `CCC(C)(C)C1CCCCC1OC(C)=O` (stereo not given), for which the Potency result is “inactive”.

For the compound `OCc1c[nH]c2ccccc12`, the Potency entry was “inactive”.

As to `Clc1ccccc1C(c1ccccc1)(c1ccccc1)n1ccnc1`, the Potency was 19.5 µM (active) and 16.9 µM (active).

`NC(=O)N1C(=O)C(C(=O)c2cc(Cl)cs2)c2cc(F)c(Cl)cc21` (stereo not given): the Potency result is “inactive”.

As to `Cc1oc(-c2ccccc2)nc1CCC(=O)c1ccc(CC2SC(=O)NC2=O)cc1` (stereo not given), the Potency entry is “inactive”.

In the case of `CCc1cc(SCc2sc(-c3ccc(C(F)(F)F)cc3)nc2CN2CCN(c3ccc(OC)cc3)CC2)ccc1OCC(=O)O`, the Potency was 4.36 µM (active).

As to `Cc1cc(CCN2CCN(c3nsc4ccccc34)CC2)cc2c1NC(=O)CC2(C)C`, the Potency was 21.9 µM (active).

In the case of `Oc1ccc(C2(c3ccc(O)cc3)CC3CC2C2CCCC32)cc1` (stereo not given), the Potency result was “inactive”.

Take `CC(C)(C)CC(C)(C)c1ccc(O)c(Cc2ccc(Cl)cc2Cl)c1`: the Potency entry was “inactive”.

Regarding `Nc1ccc2cc(S(=O)(=O)O)cc(O)c2c1N=Nc1ccccc1C(F)(F)F`, the Potency result is “inactive”.

As for `CCC(C)Nc1ccc(NC(C)CC)cc1` (stereo not given), the Potency is 7.91 µM (active).

On to `C/C=C(\C)C(=O)OCc1ccccc1`, for which the Potency entry is “inactive”.

Consider `S=c1[nH]c2ccccc2s1`, for which the Potency entry is “inactive”.

Take `C[n+]1cc2c3c(ccc2c2ccc4cc5c(cc4c21)OCO5)OCO3`: the activity change, negative = inhibition was -0.0312% [at 15.8 µM] (inactive).

`O=C(O)c1ccc(Cl)c(Cl)c1`: the Potency entry is “inactive”.

For `O=c1c(-c2ccccc2)c1-c1ccccc1`, the Potency entry was “inactive”.

Consider `CCCC(c1cc(C(C)(C)C)c(O)cc1C)c1cc(C(C)(C)C)c(O)cc1C`, for which the Potency result is “inactive”.

Consider `Cc1cc(N)c(S(=O)(=O)O)cc1Cl`, for which the Potency entry is “inactive”.

For the compound `O=c1[nH]sc2cc(Cl)ccc12`, the Potency entry was “inactive”.

`CNC(=O)c1ccccc1`: the Potency entry is “inactive”.

As for `Nc1ccccc1O`, the Potency entry was “inactive”.

As to `O=C(c1ccc(F)cc1)C1CCN(CCn2c(=O)[nH]c3ccccc3c2=O)CC1`, the Potency was 2.39 µM (active).

With `O=C1c2ccccc2Cc2ccccc21`, the Potency entry is “inactive”.

Turning to `O=C(N/N=C/c1ccccc1O)c1ccncc1`, the Potency result is “inactive”.

Take `CCCCCCCC(=O)[O-].CCCCCCCC(=O)[O-].[Zn+2]`: the Potency result was “inactive”.

As to `CCCCCCCC[N+](CCCCCCCC)(CCCCCCCC)CCCCCCCC`, the Potency was 0.69 µM (active).

Take `CCc1cc(Cc2cc(CC)c(N)c(CC)c2)cc(CC)c1N`: the Potency result is “inactive”.

Take `NC(=NCCCCCCN=C(N)/N=C(\N)Nc1ccc(Cl)cc1)/N=C(\N)Nc1ccc(Cl)cc1`: the Potency entry is “inactive”.

For `Oc1ccc(N=Nc2ccccc2)cc1`, the Potency entry is “inactive”.

In the case of `COc1ccc(-c2ccc3cc(C(=O)O)ccc3c2)cc1C12CC3CC(CC(C3)C1)C2`, the Potency result is “inactive”.

Consider `Cc1[nH]nc2c1N=C(c1ccccc1Cl)c1cc([N+](=O)[O-])ccc1N2`, for which the Potency was 8.71 µM (active).

On to `CCCCCCCCCCC=O`, for which the Potency entry is “inactive”.

In the case of `OCCN(CCO)c1nc(N2CCCCC2)c2nc(N(CCO)CCO)nc(N3CCCCC3)c2n1`, the Potency result was “inactive”.

As to `CC(=O)SC[C@@H](Cc1ccccc1)C(=O)NCC(=O)OCc1ccccc1`, the Potency entry was “inactive”.

Take `CC(C)(C)C(=O)OCOC(=O)[C@@H]1N2C(=O)[C@@H](NC(=O)[C@H](N)c3ccccc3)[C@H]2SC1(C)C`: the Potency result was “inactive”.
